Data: PubChem BioAssay (NCI)
The panel holds about 79,000 compounds, 15% with a hit somewhere; the sample as a whole holds those more often. The source made the active and inactive calls. Cut-off read from the data, not from the text of the source: active = growth inhibition above about 70%; inactive = the rest.

What was measured:
[1] = NCI Yeast Anticancer Drug Screen. Data for the rad50 strain (AID 155);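 note: 0% = growth of vehicle-only cultures of the same strain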; conditions: S. cerevisiae rad50 strain growth inhibition; at 50.0 µM; active compounds read high
Outline: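 Yeast carrying a defined DNA repair defect were exposed to test compounds, and growth was compared with vehicle-treated controls to give percent inhibition.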

[2] = NCI Yeast Anticancer Drug Screen. Data for the mec2-1 strain (AID 157); conditions: S. cerevisiae mec2-1 strain, at 50.0 µM, active compounds read high
Outline: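 Cells of the genetically defined mec2-1 yeast strain are incubated with test compound. Inhibition of growth is calculated against vehicle-treated controls.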

[3] = NCI Yeast Anticancer Drug Screen. Data for the sgs1 mgt1 strain (AID 161);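 note: 0% = growth of cultures given vehicle only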; conditions: S. cerevisiae sgs1 mgt1 strain, at 50.0 µM, active compounds read high
Outline: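 Inhibition of yeast growth, normalised to vehicle-treated controls, is reported for a strain bearing genetic alterations in DNA damage repair.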

[4] = NCI Yeast Anticancer Drug Screen. Data for the cln2 rad14 strain (AID 165);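 note: 0% = growth equal to vehicle treated cultures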; conditions: S. cerevisiae cln2 rad14 strain, at 50.0 µM, active compounds read high
Outline: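 The screen exposed genetically defined yeast (cln2 rad14) to test compounds and scored growth inhibition relative to vehicle-treated controls.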

[5] = NCI Yeast Anticancer Drug Screen. Data for the bub3 strain (AID 167); conditions: S. cerevisiae bub3 mutant strain, at 50.0 µM, active compounds read high
Outline: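 Compounds were applied to a genetically altered yeast strain carrying a cell-cycle control defect. Growth inhibition was scored against vehicle-treated controls.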

[6] = NCI Yeast Anticancer Drug Screen. Data for the mlh1 rad18 strain (AID 175); conditions: S. cerevisiae mlh1 rad18 strain growth inhibition; at 50.0 µM; active compounds read high
Outline: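 Compound-treated yeast growth, normalised to vehicle controls. Strain bears defined DNA repair mutations.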

Measured: growth inhibition

O=C(NN=C1c2ccccc2-c2ccccc21)C(F)(F)F
active: [1] 87%
inactive: [2] 2.05% | [3] 4.65% | [4] 31.2% | [5] 6% | [6] 21.9%

CCCCOc1ccc(N)cn1
inactive: [1] -5.05% | [2] -4.85% | [3] 6.15% | [4] -16.4% | [5] 32.7% | [6] -5.45%

CSc1nc2c(ncn2C2OCC(O)C(O)C2O)c(=O)n1C (centres undefined)
inactive: [1] 12% | [2] 7.7% | [3] -24.2% | [4] 29.6% | [5] -4.35% | [6] 15.6%

CC(C)(C)C(=O)CC(=O)C(C)(C)C.[Cu]
inactive: [1] -10.2% | [2] -9.35% | [3] -4.2% | [4] -56.6% | [5] -26.4% | [6] 9.05%

CSCCNC(=O)CS(=O)(=O)c1ccc(N)cc1
inactive: [1] -10.3% | [2] -25.9% | [3] -7.65% | [4] -13.2% | [5] -2.35% | [6] -14.9%

CCc1c[nH]c(C=O)c1CC
inactive: [1] 6.35% | [2] -14.1% | [3] -12.5% | [4] 11.4% | [5] -10.8% | [6] 18.6%

O=c1oc2ccccc2c(O)c1C(c1ccc2c(c1)OCO2)N1CCCC1 (centres undefined)
inactive: [1] 7.4% | [2] 36.7% | [3] 19.9% | [4] 15.3% | [5] 8.35% | [6] 22.9%

N#CCc1c(-c2ccccc2)n(S(=O)(=O)c2ccccc2)c2ccccc12
inactive: [1] 4.45% | [2] -2.55% | [3] -20.6% | [4] 8.45% | [5] -9.9% | [6] -5.3%

CCCCN=Cc1ccc(Cl)cc1
inactive: [1] -2.65% | [2] -24.1% | [3] -32.1% | [4] 6.5% | [5] -19.9% | [6] -6%

COc1ccc(C(=O)c2ccc(Cl)s2)cc1
inactive: [1] 8.4% | [2] -4.85% | [3] 22.4% | [4] -13.2% | [5] 21% | [6] 5.1%

CCOc1cc2c(cc1C(CC)c1ccccc1)OCO2 (centres undefined)
inactive: [1] 6.75% | [2] 12.6% | [3] 9.75% | [4] 3% | [5] 17.6% | [6] 14.7%

CCCCCCC(=O)CC1(C(=O)OC)NC(=S)NC(=O)C1C#N (centres undefined)
inactive: [1] 18.1% | [2] 6.85% | [3] -1.55% | [4] -0.75% | [5] -9.55% | [6] 15.8%

COc1cc([N+](=O)[O-])c2ncccc2c1
inactive: [1] -15.9% | [2] -16% | [3] -7.6% | [4] 6.9% | [5] -3.1% | [6] 18.1%

CN1N=Nc2ccccc2C1(O)c1ccccc1 (centres undefined)
inactive: [1] 8.7% | [2] -3.05% | [3] 0.25% | [4] -18.6% | [5] -11.9% | [6] 6.9%

CC1=C/C(=N\NC(=O)c2ccc[n+](C)c2)CC(C)(C)C1
inactive: [1] 18.7% | [2] 2.2% | [3] 6% | [4] 18.4% | [5] -5.4% | [6] 12.2%

O=S(=O)(c1ccc(Nc2nnc(-c3ccccc3)s2)cc1)N1CCCCC1
inactive: [1] -4% | [2] 12.8% | [3] 42.3% | [4] -23.1% | [5] 40.9% | [6] 5.65%

Oc1ccc(Cl)c(O)c1
inactive: [1] 30.1% | [2] -0.55% | [3] -3.65% | [4] 0.9% | [5] -6% | [6] 21.7%

Nc1[nH]c(=O)nc2snnc12
inactive: [1] 2.35% | [2] -2.3% | [3] 14.9% | [4] 16.3% | [5] 6.1% | [6] -57.9%

O=C(O)CC1CCCc2ccccc2C1=O (centres undefined)
inactive: [1] 34.3% | [2] 46.3% | [3] 18.1% | [4] 25.9% | [5] 48.5% | [6] 17.9%

O=S1c2ccccc2N=C(c2cccc3ccccc23)CC1c1cccc2ccccc12 (centres undefined)
inactive: [1] 56.4% | [2] 38.8% | [3] 52.5% | [4] 23.8% | [5] 58.1% | [6] 41%

O=C(/C=C/CC(O)(c1ccccc1)c1ccccc1)Nc1ccccc1Cl
inactive: [1] -15.2% | [2] -25.9% | [3] -4.85% | [4] 2.5% | [5] 10.1% | [6] -10.2%

O=c1cccccc1Cl
inactive: [1] 14.8% | [2] -41.6% | [3] 20.9% | [4] 5.6% | [5] 40.8% | [6] 11.6%

COc1ccc2c3c([nH]c2c1)[C@H]1C[C@H]2[C@H](C[C@@H](O)[C@H](OC)[C@H]2C(=O)O)CN1CC3
inactive: [1] 26.3% | [2] 21% | [3] -18.9% | [4] 1.85% | [5] 23.6% | [6] 30.4%

O=C(NC(=S)c1ccco1)NS(=O)(=O)c1ccc(Cl)cc1
inactive: [1] 8.35% | [2] 7.05% | [3] 12.2% | [4] 16.2% | [5] 20.4% | [6] 29.4%

CS(=O)(=O)c1ccc(C=O)cc1
inactive: [1] 12.8% | [2] 6% | [3] 2.25% | [4] -3.8% | [5] -1.4% | [6] 8.3%

O=[N+]([O-])c1ccc(-c2ccc([N+](=O)[O-])cc2)cc1
inactive: [1] -2.05% | [2] -0.95% | [3] 7.7% | [4] -38.5% | [5] 22.6% | [6] -13.3%

COc1cc(NC(=O)Nc2cccc(C(C)=O)c2)c(OC)cc1Cl
inactive: [1] -10.5% | [2] 11% | [3] 0.75% | [4] -14.4% | [5] 6.35% | [6] -9.15%

CCOC(=O)C(C)CC(=O)C(C)CC(=O)C(C)C (centres undefined)
inactive: [1] -9.95% | [2] 6.1% | [3] -13.3% | [4] -14.2% | [5] -9.75% | [6] -5.05%

O=C1CC(c2ccccc2)OC(c2ccccc2Cl)C1 (centres undefined)
inactive: [1] -1.25% | [2] -8.35% | [3] -39.5% | [4] -20.7% | [5] -5.85% | [6] 9.1%

CC(=O)Oc1nnc(-c2ccccc2)c(-c2ccccc2)n1
inactive: [1] 24.5% | [2] 16.9% | [3] 17.1% | [4] 13.8% | [5] 7.4% | [6] 17.3%

Cc1cc(C)c(C(C)(C)O)c(C)c1
inactive: [1] 8.45% | [2] 0% | [3] 3.9% | [4] 22.4% | [5] -1.65% | [6] 1.1%

CCCSc1ccc2c3c(cccc13)C(=O)OC2=O
inactive: [1] 47.5% | [2] 42.9% | [3] 46% | [4] 45.6% | [5] 57.7% | [6] 27.5%

CCC1(C(=O)O)NC(=O)NC1=O (centres undefined)
inactive: [1] -2.55% | [2] -11.6% | [3] -12.3% | [4] -8.95% | [5] 4.5% | [6] -4.25%

CCC1(O)c2ccccc2CCC1C (centres undefined)
inactive: [1] 12.8% | [2] -15.8% | [3] -15.3% | [4] -29.9% | [5] -33.1% | [6] -19.9%

CCOC(=O)c1cn2c(nc1=O)N[C@H]1CCCC[C@@H]12
inactive: [1] 37.8% | [2] 11.1% | [3] 0.4% | [4] -2.45% | [5] 8.4% | [6] -1%

CCOC(=O)c1c(C)c2c(n1C)CCC(C#N)C2=O (centres undefined)
inactive: [1] 9.3% | [2] 10.4% | [3] 9.8% | [4] 21.1% | [5] 9.05% | [6] 17.5%

CCC(CC)CC1CCCCC1O (centres undefined)
inactive: [1] -30.7% | [2] -44% | [3] -46.9% | [4] -17.2% | [5] -48.7% | [6] -11.9%

CC[N+](CC)(CC)CCCC[P+](CC)(CC)CC
inactive: [1] 15.8% | [2] -9.15% | [3] 8.8% | [4] 9.9% | [5] 10.2% | [6] 13.7%

CC(C)C1OC2(CCCCC2)OCC1(C)C (centres undefined)
inactive: [1] 23.2% | [2] 14.8% | [3] 8.25% | [4] -8.35% | [5] 21.1% | [6] 23.4%
